Results on 18 molecules are retold here after PubChem BioAssay (Tox21).

The nature of experiment [1]: qHTS assay for small molecule agonists of the p53 signaling pathway (AID 651631; calls by dose curve; note: nearly all actives have a fitted effect of over 15% in size; note: potency is the fitted concentration of half-maximal effect). The procedure, abridged: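 Stably transfected HCT-116 cells (beta-lactamase behind p53 response elements) get compounds after a 5 h settling period; 16 h later at 37 °C, FRET substrate is loaded and fluorescence read after 2 h.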
A short description of experiment [2]: qHTS assay for small molecules that induce genotoxicity in human embryonic kidney cells expressing luciferase-tagged ATAD5 (AID 651632). Note: nearly all actives have a fitted effect of over 15% in size. The procedure, abridged: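 Luminescence read-out: after 16 hr compound exposure at 37C, ATAD5-luciferase HEK293T cells received Amplite, 30 min RT, then CCD imaging. A rise in signal marks genotoxic stress.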
In general terms: In qHTS, concentration-response curves come from the screen itself.

The nature of experiment [3]: qHTS assay for small molecule agonists of the p53 signaling pathway - cell viability (AID 651633; calls by dose curve;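 note: p53RE-bla HCT reporter cells with a stable beta-lactamase p53 reporter; series mostly up to about 83 µM; nearly all actives have a fitted effect of over 30% in size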). Summed up: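 p53RE-bla cells, seeded at 4,000 per well and rested 5 h at 37 C/5% CO2, received compounds in DMSO for 16 h at 37 C. CellTiter-Glo was then added, and luminescence was read after 30 min at room temperature to gauge cytotoxicity.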
Experiment [4] can be described thus: qHTS assay for small molecules that induce genotoxicity in human embryonic kidney cells expressing luciferase-tagged ATAD5 - cell viability (AID 651634; calls by dose curve; note: nearly all actives have a fitted effect of over 25% in size). Summed up:
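HEK293T ATAD5-luc cells, 2,000/well; compound 15.5 hr, 37C/5% CO2; CellTiter-Fluor 30 min, 37C; fluorescence read.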

The nature of experiment [5]: qHTS assay for small molecule disruptors of the mitochondrial membrane potential - cell viability (AID 720634; calls by dose curve;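 note: human HepG2 liver cancer cells; series mostly up to about 83 µM; nearly all actives have a fitted effect of over 20% in size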). The procedure, abridged:
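Luminescence from CellTiter-Glo (ATP content) gave viability in HepG2 cells, read in the same wells as the MMP dye assay after 1 hr compound exposure at 37 C.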

The nature of experiment [6]: qHTS assay for small molecule disruptors of the mitochondrial membrane potential (AID 720635). Note: potency is the fitted concentration of half-maximal effect. The procedure, abridged: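 HepG2 cells (2,000/well) attached overnight at 37C, then took compound for 1 hr at 37C, 5% CO2. Mito-MPS dye was added for 30 min; fluorescence was read at 490/535 nm (monomers) and 540/590 nm (aggregates).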
Experiment [7] in a line: qHTS assay to test for compound auto fluorescence at 590 nm (red) in HepG2 cells (AID 720674). The procedure, abridged:
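Rose Bengal sodium served as the red fluorophore standard. HepG2 monolayers (overnight attachment, MEM with 10% FBS) were exposed to test compounds for 1 hr at 37 C and read at Ex 540/Em 590 nm.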

The nature of experiment [8]: qHTS assay to test for compound auto fluorescence at 535 nm (green) in HepG2 cells (AID 720675).
A short description of experiment [9]: qHTS assay to test for compound auto fluorescence at 460 nm (blue) in HEK293 cells (AID 720678). Summed up:
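Auto fluorescence in the blue band was quantified as triamterene equivalency. HEK293 cells were seeded at 2,000/well, dosed after a 4-5 hr attachment, and kept overnight at 37C before the 405/460 nm reading.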

The nature of experiment [10]: qHTS assay to test for compound auto fluorescence at 590 nm (red) in HEK293 cells (AID 720679). The procedure, abridged:
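Autofluorescence equivalency to Rose Bengal sodium, 540/590nm, in HEK293 cells exposed overnight to 23 nL compound per well.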

Molecules are shown by their SMILES. Values joined by “and” are separate entries in the source; they are usually repeats but may differ in a detail not shown here. Equal values may be shown once. Inconclusive results are not listed. Active and inactive are the calls of the source. Unless noted, calls come from the whole dose curve; as a rule, active = well fitted curve in the direction sought with a large enough effect in the repeat runs; inconclusive = weak or mixed curves; inactive = no such curve, though single readings can be large; an effect the other way counts as inactive or inconclusive. Positions of bridges follow the written chain, without caps; N, C: chain ends. Non-standard residues stand in square brackets, D forms with d. Residues, ends and D or L forms follow the SMILES beside them. *: point of attachment. Dab(CH2SO3H) = N[C@@H](CCNCS(=O)(=O)O)C(=O)O; X3 = CC[C@@H](C)CCCCC(=O)*; Dab = NCC[C@H](N)C(=O)O

In the case of `C[C@@H]1O[C@@H]1P(=O)(O)O`, the Potency entry in [1], in [2], in [3], in experiment [4], in experiment [5] and in experiment [6] was “inactive” throughout. Besides, the Potency entry in experiment [8] and in experiment [9] was “inactive” in each case. Besides, the outcome in [7] and in experiment [10] was inactive.

In the case of `CC(=O)OCC(=O)[C@@]1(O)CC[C@H]2[C@@H]3CCC4=CC(=O)CC[C@]4(C)C3=CC[C@@]21C`, the Potency entry in experiment [1], in [2], in [3], in experiment [4], in experiment [5] and in experiment [6] was “inactive” in each case. In addition, the Potency result in [8] and in experiment [9] was “inactive” throughout. Besides, the outcome in experiment [7] and in experiment [10] was inactive.

On to `CN(C)CCc1c[nH]c2ccc(Cn3cncn3)cc12`, for which the Potency result in experiment [1], in [2], in [3], in experiment [4], in experiment [5] and in [6] was “inactive” throughout. Also, the Potency result in experiment [8] and in experiment [9] was “inactive” in each case. For the same molecule, the call in experiment [7] and in [10] was inactive.

With `FC(F)(F)COCC(F)(F)F`, the Potency result in experiment [1], in experiment [2], in experiment [3], in experiment [4], in [5] and in experiment [6] was “inactive” each time. The Potency entry in [8] and in experiment [9] was “inactive” in each case. Moreover, the outcome in experiment [7] and in experiment [10] was inactive.

For the molecule `COc1cc2c(c(OC)c1OC)-c1c(cc3c(c1OC)OCO3)C[C@@H](C)[C@](C)(O)C2`, the Potency entry in [1], in experiment [2], in experiment [3], in [4], in experiment [5] and in experiment [6] was “inactive” each time. For the same molecule, the Potency result in [8] and in [9] was “inactive” in each case. For the same molecule, the result in [7] and in experiment [10] was inactive.

In the case of `C1CCc2nnnn2CC1`, the Potency entry in experiment [1], in experiment [2], in [3], in experiment [4], in [5] and in experiment [6] was “inactive” in each case. Moreover, the Potency entry in experiment [8] and in [9] was “inactive” throughout. In addition, the molecule was classed as inactive in experiment [7] and in experiment [10].

As for `O=C(O)/C=C/C(=O)Nc1ccc(S(=O)(=O)Nc2nccs2)cc1`, the Potency entry in [1], in [2], in [3], in [4], in experiment [5] and in experiment [6] was “inactive” in each case. Also, the Potency result in experiment [8] and in experiment [9] was “inactive” in each case. Also, the molecule was called inactive in experiment [7] and in experiment [10].

As for `O=S(=O)(O)CC(S)CS` (stereo not given), the Potency result in experiment [1], in experiment [2], in [3], in [4], in experiment [5] and in experiment [6] was “inactive” in each case. Besides, the Potency result in experiment [8] and in [9] was “inactive” throughout. The molecule was classed as inactive in experiment [7] and in [10].

With `CC(=NCc1ccccc1)c1ccccc1O`, the Potency entry in [1], in experiment [2], in [3], in [4], in experiment [5] and in experiment [6] was “inactive” each time. Moreover, the Potency result in experiment [8] and in [9] was “inactive” throughout. Further, the outcome in experiment [7] and in [10] was inactive.

On to `CC[C@@H](C)CCCCC(=O)N[C@@H](CCNCS(=O)(=O)O)C(=O)N[C@H](C(=O)N[C@@H](CCNCS(=O)(=O)O)C(=O)N[C@H]1CCNC(=O)[C@H]([C@@H](C)O)NC(=O)[C@H](CCNCS(=O)(=O)O)NC(=O)[C@H](CCNCS(=O)(=O)O)NC(=O)[C@H](CC(C)C)NC(=O)[C@@H](CC(C)C)NC(=O)[C@H](CCNCS(=O)(=O)O)NC1=O)[C@@H](C)O` (X3-[Dab(CH2SO3H)]T[Dab(CH2SO3H)][Dab][Dab(CH2SO3H)][dL]L[Dab(CH2SO3H)][Dab(CH2SO3H)]T; lactam 4-C), for which the Potency entry in experiment [1], in experiment [2], in experiment [3], in experiment [4], in experiment [5] and in [6] was “inactive” each time. The Potency result in experiment [8] and in experiment [9] was “inactive” in each case. The molecule was called inactive in experiment [7] and in [10].

Take `CCC[C@@H]1C[C@@H](C(=O)N[C@@H]([C@H]2O[C@H](SC)[C@H](OP(=O)(O)O)[C@@H](O)[C@H]2O)[C@H](C)Cl)N(C)C1`: the Potency result in experiment [1], in [2], in [3], in experiment [4], in experiment [5] and in experiment [6] was “inactive” throughout. Also, the Potency result in experiment [8] and in experiment [9] was “inactive” in each case. The outcome in [7] and in experiment [10] was inactive.

Consider `C=CC1=C(C(=O)O)N2C(=O)[C@@H](NC(=O)/C(=N/OCC(=O)O)c3csc(N)n3)[C@H]2SC1` (stereo in doubt), for which the Potency result in experiment [1], in experiment [2], in experiment [3], in experiment [4], in experiment [5] and in experiment [6] was “inactive” each time. Besides, the Potency entry in experiment [8] and in experiment [9] was “inactive” throughout. For the same molecule, the molecule was classed as inactive in experiment [7] and in experiment [10].

As for `C[C@H](Cc1ccc(O)c(O)c1)[C@@H](C)Cc1ccc(O)c(O)c1`, the Potency entry in [1], in experiment [2], in [3], in [4], in experiment [5] and in experiment [8] was “inactive” each time. For the same molecule, in experiment [9], the Potency result was “inactive”. Also, the Potency in experiment [6] is 13.3 µM (active). Also, the molecule was classed as inactive in [7] and in experiment [10].

For `CO[C@H](C(=O)[C@@H](O)[C@@H](C)O)C1Cc2cc3cc(O[C@H]4C[C@@H](O[C@H]5C[C@@H](O)[C@H](O)[C@@H](C)O5)[C@@H](O)[C@@H](C)O4)c(C)c(O)c3c(O)c2C(=O)[C@H]1O[C@H]1C[C@@H](O[C@H]2C[C@@H](O[C@H]3C[C@](C)(O)[C@H](O)[C@@H](C)O3)[C@H](O)[C@@H](C)O2)[C@H](O)[C@@H](C)O1` (stereo not given in full), the Potency was 42.2 nM (active) and 53.1 nM (active) in [1]; 27.8 µM (active) in experiment [6]. For the same molecule, the Potency entry in [2], in experiment [3], in experiment [4], in experiment [5], in experiment [8] and in experiment [9] was “inactive” in each case. For the same molecule, the molecule was called inactive in experiment [7] and in [10].

Turning to `O=C(O)[C@H]1CN(C/C=C/P(=O)(O)O)CCN1`, the Potency entry in [1], in experiment [2], in [3], in experiment [4], in experiment [5] and in experiment [6] was “inactive” each time. In addition, the Potency entry in [8] and in experiment [9] was “inactive” each time. In addition, the result in [7] and in experiment [10] was inactive.

Turning to `CO[C@H]1C[C@H](O[C@H]2[C@H](C)[C@@H](O[C@@H]3O[C@H](C)C[C@H](N(C)C)[C@H]3O)[C@@H](C)C[C@]3(CO3)C(=O)[C@H](C)[C@@H](O)[C@@H](C)[C@@H](C)OC(=O)[C@@H]2C)O[C@@H](C)[C@@H]1O`, the Potency result in [1], in experiment [2], in experiment [3], in [4], in [5] and in experiment [6] was “inactive” each time. Further, the Potency entry in [8] and in experiment [9] was “inactive” throughout. In addition, the outcome in [7] and in experiment [10] was inactive.

For the molecule `CO/N=C(\C(=O)N[C@@H]1C(=O)N2C(C(=O)[O-])=C(C[n+]3ccc(N)n3CCO)CS[C@H]12)c1csc(N)n1`, the Potency result in [1], in experiment [2], in [3], in experiment [4], in [5] and in experiment [6] was “inactive” each time. The Potency entry in experiment [8] and in experiment [9] was “inactive” throughout. In addition, the molecule was classed as inactive in experiment [7] and in [10].

Regarding `CNC(=O)C[C@@H](N)C(=O)N[C@@H](C(=O)N[C@@H]1C(=O)N2[C@@H]1SC(C)(C)[C@@H]2C(=O)O)c1ccc(O)cc1`, the Potency entry in [1], in experiment [2], in experiment [3], in experiment [4], in [5] and in [6] was “inactive” in each case. The Potency result in experiment [8] and in experiment [9] was “inactive” in each case. The outcome in experiment [7] and in [10] was inactive.
